Experimental data from PubChem BioAssay (NCI).
The panel holds about 79,000 compounds, 15% with a hit somewhere; the sample as a whole holds those more often. Active and inactive are the calls of the source. Cut-off read from the data, not from the text of the source: active = growth inhibition above about 70%; inactive = the rest.

Legend:
[1] = NCI Yeast Anticancer Drug Screen. Data for the rad52 strain (AID 147);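 note: 0% = growth of vehicle-treated control cultures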; details: S. cerevisiae rad52 mutant growth inhibition, stronger effect = higher value
Outline: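 Compounds are applied to a genetically defined yeast strain lacking normal DNA damage repair, and inhibition of growth is expressed relative to cultures given vehicle only.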

[2] = NCI Yeast Anticancer Drug Screen. Data for the wt1 strain (AID 149);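 note: 0% = growth of vehicle-treated wt1 cultures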; details: S. cerevisiae wt1 strain (SPY 50644) growth inhibition, stronger effect = higher value
Outline: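 wt1 strain grown with compound or vehicle; inhibition taken from the growth difference.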

[3] = NCI Yeast Anticancer Drug Screen. Data for the rad50EPP+ strain (AID 151);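 note: 0% = growth of vehicle-treated control cultures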; details: S. cerevisiae rad50 mutant strain, stronger effect = higher value
Outline: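 Compounds were applied to the rad50EPP+ yeast strain, which bears a defined DNA repair alteration, and growth inhibition was determined relative to vehicle-treated cultures.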

[4] = NCI Yeast Anticancer Drug Screen. Data for the mgt1 strain (AID 153); details: S. cerevisiae mgt1 mutant growth inhibition, stronger effect = higher value
Outline: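 Strain: mgt1 yeast, one of a set carrying defined DNA damage repair or cell cycle control alterations. Compound-treated growth compared with vehicle.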

[5] = NCI Yeast Anticancer Drug Screen. Data for the rad50 strain (AID 155);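 note: 0% = growth of vehicle-only cultures of the same strain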; details: S. cerevisiae rad50 strain growth inhibition, stronger effect = higher value
Outline: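 DNA repair mutant yeast, compound exposure, growth read-out; inhibition is taken relative to vehicle.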

[6] = NCI Yeast Anticancer Drug Screen. Data for the mec2-1 strain (AID 157); details: S. cerevisiae mec2-1 strain, stronger effect = higher value
Outline: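 Strain: mec2-1 (DNA repair/cell cycle alteration). Compound exposure, then growth measured; inhibition expressed relative to vehicle.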

[7] = NCI Yeast Anticancer Drug Screen. Data for the rad14 strain (AID 159);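 note: 0% = growth of vehicle-treated control cultures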; details: S. cerevisiae rad14 strain growth inhibition, stronger effect = higher value
Outline: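 DNA repair-defective yeast, compound-exposed; % growth inhibition derived by comparison with vehicle-treated controls.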

[8] = NCI Yeast Anticancer Drug Screen. Data for the sgs1 mgt1 strain (AID 161);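 note: 0% = growth of cultures given vehicle only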; details: S. cerevisiae sgs1 mgt1 strain, stronger effect = higher value
Outline: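 Genetically altered yeast, compound exposure, growth inhibition relative to vehicle.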

[9] = NCI Yeast Anticancer Drug Screen. Data for the CLN2oe strain (AID 163);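 note: 0% = growth of vehicle-only control cultures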; details: S. cerevisiae CLN2oe strain, stronger effect = higher value
Outline: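 Growth of a genetically modified yeast strain is measured after compound exposure and compared with cultures given vehicle alone.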

[10] = NCI Yeast Anticancer Drug Screen. Data for the cln2 rad14 strain (AID 165);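 note: 0% = growth equal to vehicle treated cultures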; details: S. cerevisiae cln2 rad14 strain, stronger effect = higher value
Outline: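 Compounds are applied to the cln2 rad14 yeast strain, and growth is then compared with that of vehicle-treated cultures to give inhibition.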

[11] = NCI Yeast Anticancer Drug Screen. Data for the bub3 strain (AID 167); details: S. cerevisiae bub3 mutant strain, stronger effect = higher value
Outline: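 In this screen, a yeast mutant lacking normal mitotic checkpoint function is challenged with compound. Relative growth versus vehicle gives the inhibition value.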

[12] = NCI Yeast Anticancer Drug Screen. Data for the wt2 strain (AID 169);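 note: 0% = growth of vehicle-treated yeast cultures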; details: S. cerevisiae wt2 strain growth inhibition, stronger effect = higher value
Outline: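 This strain belongs to a panel of yeast strains with defined genetic alterations in DNA damage repair or cell cycle control. Compounds are applied, and growth inhibition is measured against vehicle-treated cultures.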

[13] = NCI Yeast Anticancer Drug Screen. Data for the mlh1 strain (AID 171);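 note: 0% = growth of vehicle-treated control cultures of the same strain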; details: S. cerevisiae mlh1 strain growth inhibition, stronger effect = higher value
Outline: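 Growth of the mutant yeast strain after compound exposure, expressed as inhibition relative to vehicle-only controls.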

[14] = NCI Yeast Anticancer Drug Screen. Data for the sgs1 strain (AID 173);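 note: 0% = growth of vehicle-only control cultures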; details: S. cerevisiae sgs1 mutant, stronger effect = higher value
Outline: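 Growth of a yeast strain bearing a defined genetic alteration is measured after compound treatment. Inhibition is expressed relative to vehicle-only controls.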

[15] = NCI Yeast Anticancer Drug Screen. Data for the rad18 strain (AID 177); details: S. cerevisiae rad18 mutant growth inhibition, stronger effect = higher value
Outline: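 Growth of the mutant yeast strain after compound exposure, normalised to vehicle-only cultures.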

[16] = NCI Yeast Anticancer Drug Screen. Data for the mlh1 rad18 strain (AID 175); details: S. cerevisiae mlh1 rad18 strain growth inhibition, stronger effect = higher value
Outline: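 Read-out is yeast growth inhibition, calculated against vehicle-only controls. The compound was applied to a strain engineered with DNA damage repair alterations.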

[17] = at 5.0 µM (retest, dose inferred, filed as 0.5)
[18] = at 50.0 µM (retest, dose inferred, filed as 5.0)

Measured: growth inhibition

Oc1ccc2c(c1)C(O)CCCC2 (stereo not drawn)
active: [1]; at 100.0 µM 86% | [3]; at 100.0 µM 71% | [4]; at 100.0 µM 71% | [5]; [18] 97% | [5]; at 50.0 µM 77.8% | [5]; at 100.0 µM 91% | [6]; [18] 82% | [7]; at 100.0 µM 95% | [8]; [18] 98% | [11]; [18] 96% | [13]; at 100.0 µM 90% | [14]; at 100.0 µM 93% | [15]; at 100.0 µM 90%
inactive: [1]; at 1.2 µM 5% | [1]; at 3.7 µM 9% | [1]; at 11.0 µM 25% | [1]; at 33.0 µM 38% | [2]; at 1.2 µM -3% | [2]; at 3.7 µM -7% | [2]; at 11.0 µM -4% | [2]; at 33.0 µM -1% | [2]; at 100.0 µM 18% | [3]; at 1.2 µM 10% | [3]; at 3.7 µM 25% | [3]; at 11.0 µM 40% | [3]; at 33.0 µM 53% | [4]; at 1.2 µM -2% | [4]; at 3.7 µM 1% | [4]; at 11.0 µM 4% | [4]; at 33.0 µM 17% | [5]; at 1.2 µM 4% | [5]; at 3.7 µM 16% | [5]; [17] 31% | [5]; at 11.0 µM 28% | [5]; at 33.0 µM 46% | [6]; at 1.2 µM -3% | [6]; at 3.7 µM -1% | [6]; [17] 6% | [6]; at 11.0 µM 2% | [6]; at 33.0 µM 7% | [6]; at 50.0 µM 58.6% | [6]; at 100.0 µM 46% | [7]; at 1.2 µM 5% | [7]; at 3.7 µM 13% | [7]; at 11.0 µM 23% | [7]; at 33.0 µM 43% | [8]; [17] 65% | [8]; at 50.0 µM 34.1% | [9]; at 1.2 µM -4% | [9]; at 3.7 µM -6% | [9]; at 11.0 µM -3% | [9]; at 33.0 µM 7% | [9]; at 100.0 µM 42% | [10]; [17] 0% | [10]; [18] 36% | [10]; at 50.0 µM 35.4% | [11]; at 1.2 µM -9% | [11]; at 3.7 µM -8% | [11]; [17] 30% | [11]; at 11.0 µM -9% | [11]; at 33.0 µM -2% | [11]; at 50.0 µM 66.2% | [11]; at 100.0 µM 35% | [12]; at 1.2 µM -5% | [12]; at 3.7 µM -4% | [12]; at 11.0 µM 25% | [12]; at 33.0 µM 4% | [12]; at 100.0 µM 69% | [13]; at 1.2 µM 2% | [13]; at 3.7 µM 10% | [13]; at 11.0 µM 15% | [13]; at 33.0 µM 29% | [14]; at 1.2 µM 5% | [14]; at 3.7 µM 19% | [14]; at 11.0 µM 24% | [14]; at 33.0 µM 43% | [15]; at 1.2 µM 2% | [15]; at 3.7 µM 10% | [15]; at 11.0 µM 20% | [15]; at 33.0 µM 36%

O=c1ccc2ccccc2c2ccccc12
inactive: [1]; at 1.2 µM -49% | [1]; at 3.7 µM -33% | [1]; at 11.0 µM 52% | [2]; at 1.2 µM -17% | [2]; at 3.7 µM 18% | [3]; at 1.2 µM -4% | [3]; at 3.7 µM 13% | [3]; at 11.0 µM 46% | [4]; at 1.2 µM 3% | [4]; at 3.7 µM 21% | [5]; at 1.2 µM -13% | [5]; at 3.7 µM 7% | [5]; [17] -2% | [5]; at 11.0 µM 66% | [6]; at 1.2 µM -3% | [6]; at 3.7 µM 22% | [6]; [17] 1% | [7]; at 1.2 µM -9% | [7]; at 3.7 µM 1% | [7]; at 11.0 µM 63% | [8]; [17] 6% | [9]; at 1.2 µM 20% | [9]; at 3.7 µM 25% | [10]; [17] 5% | [11]; at 1.2 µM 5% | [11]; at 3.7 µM 47% | [11]; [17] 50% | [12]; at 1.2 µM -27% | [12]; at 3.7 µM 2% | [12]; at 11.0 µM 69% | [13]; at 1.2 µM 15% | [13]; at 3.7 µM 55% | [14]; at 1.2 µM -2% | [14]; at 3.7 µM 12% | [14]; at 11.0 µM 69% | [16]; [17] 39% | [15]; at 1.2 µM -4% | [15]; at 3.7 µM -3%
active: [1]; at 33.0 µM 97% | [1]; at 100.0 µM 99% | [2]; at 11.0 µM 76% | [2]; at 33.0 µM 98% | [2]; at 100.0 µM 99% | [3]; at 33.0 µM 95% | [3]; at 100.0 µM 99% | [4]; at 11.0 µM 79% | [4]; at 33.0 µM 99% | [4]; at 100.0 µM 99% | [5]; at 33.0 µM 97% | [5]; [18] 98% | [5]; at 50.0 µM 90.9% | [5]; at 100.0 µM 97% | [6]; at 11.0 µM 82% | [6]; at 33.0 µM 99% | [6]; [18] 99% | [6]; at 50.0 µM 93.9% | [6]; at 100.0 µM 100% | [7]; at 33.0 µM 98% | [7]; at 100.0 µM 97% | [8]; [18] 98% | [8]; at 50.0 µM 91.6% | [9]; at 11.0 µM 87% | [9]; at 33.0 µM 100% | [9]; at 100.0 µM 100% | [10]; [18] 99% | [10]; at 50.0 µM 90.4% | [11]; at 11.0 µM 88% | [11]; at 33.0 µM 98% | [11]; [18] 99% | [11]; at 50.0 µM 90.6% | [11]; at 100.0 µM 98% | [12]; at 33.0 µM 98% | [12]; at 100.0 µM 99% | [13]; at 11.0 µM 83% | [13]; at 33.0 µM 99% | [13]; at 100.0 µM 99% | [14]; at 33.0 µM 98% | [14]; at 100.0 µM 98% | [16]; [18] 99% | [16]; at 50.0 µM 90.9% | [15]; at 11.0 µM 76% | [15]; at 33.0 µM 97% | [15]; at 100.0 µM 97%
